Source: PubChem BioAssay (Tox21)
Records with an inconclusive call do not appear. The source made the active and inactive calls. Unless noted, calls come from the whole dose curve.

Legend:
[1] = Nuclear factor erythroid 2-related factor 2/antioxidant responsive element (Nrf2/ARE) small molecule agonists: qHTS cell viability counter screen in human keratinocytes (AID 1919968; active = well fitted curve in the direction sought with a large enough effect in the repeat runs; an effect the other way counts as inactive or inconclusive; note: nearly all actives have a fitted effect of over 55% in size)
In short: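 Seed 1,500 KeratinoSens cells per well, then incubate 5 h at 37 C/5% CO2. Add compounds in DMSO and incubate 23 h. Add CellTiter-Fluor, wait 1 h and read fluorescence.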

[2] = Nuclear factor erythroid 2-related factor 2/antioxidant responsive element (Nrf2/ARE) small molecule agonists: luciferase reporter gene qHTS assay in human keratinocytes (AID 1919969); note: nearly all actives have a fitted effect of over 35% in size
[3] = molecular target: Gonadotropin-releasing hormone receptor (Homo sapiens) (UniProt P30968); assay: Human gonadotropin-releasing hormone receptor (GnRHR) small molecule agonists, calcium flux assay in GnRHR-HEK293 cells (AID 1920063); note: nearly all actives have a fitted effect of over 35% in size
Gonadotropin-releasing hormone receptor (Homo sapiens), sequence (P30968 whole entry, looked up): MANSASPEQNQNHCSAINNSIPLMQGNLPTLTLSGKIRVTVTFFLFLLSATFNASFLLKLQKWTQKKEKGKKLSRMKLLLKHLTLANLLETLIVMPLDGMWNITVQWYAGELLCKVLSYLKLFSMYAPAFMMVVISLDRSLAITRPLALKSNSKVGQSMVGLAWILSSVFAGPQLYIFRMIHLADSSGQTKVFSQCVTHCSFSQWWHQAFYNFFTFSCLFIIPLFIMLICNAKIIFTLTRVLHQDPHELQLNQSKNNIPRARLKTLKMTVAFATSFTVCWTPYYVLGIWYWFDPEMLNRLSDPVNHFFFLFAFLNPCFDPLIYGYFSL
In short: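 Cells: HEK293 stably expressing human GnRHR. Steps: overnight (18 h) culture, 1 h calcium dye loading at 37 C, compound addition, kinetic fluorescence read at 480/540 nm. Each compound tested at 15 concentrations in triplicate.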

[4] = G protein-coupled receptor (GPCR) small molecule agonists, calcium flux assay: HEK293 wild type cell line counter screen (AID 1920065)
In short: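 Counter-screen of the Tox21 10K library for non-specific calcium release: dye-loaded cells received compounds in DMSO and were monitored by kinetic fluorescence (480/540 nm, 3 min). Fifteen concentrations, run in triplicate.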

[5] = p53 small molecule agonists, cell-based qHTS assay with rat liver microsomes: qHTS cell viability counter screen (AID 1963580); note: nearly all actives have a fitted effect of over 45% in size
In short: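 Viability is assessed in parallel with the p53 reporter read: HCT-116 p53RE-bla cells receive compounds plus rat microsomes and NADPH (0.5 mg/mL final apiece), incubate 16 h at 37 C, and then CellTiter-Glo luminescence is recorded.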

[6] = p53 small molecule agonists, cell-based qHTS assay: qHTS cell viability counter screen (AID 1963581); note: nearly all actives have a fitted effect of over 45% in size
In short: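 Cells: HCT-116 with p53 response element-driven beta-lactamase. Treatment: 16 h, 37 C, compounds in DMSO. Read: CellTiter-Glo luminescence after 30 min RT.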

[7] = molecular target: 5-hydroxytryptamine receptor 2A (Homo sapiens) (UniProt P28223); assay: 5-hydroxytryptamine receptor 2A (HTR2A) small molecule antagonists, cell-based qHTS assay (AID 1963586); note: nearly all actives have a fitted effect of over 45% in size
5-hydroxytryptamine receptor 2A (Homo sapiens), sequence (P28223 whole entry, looked up): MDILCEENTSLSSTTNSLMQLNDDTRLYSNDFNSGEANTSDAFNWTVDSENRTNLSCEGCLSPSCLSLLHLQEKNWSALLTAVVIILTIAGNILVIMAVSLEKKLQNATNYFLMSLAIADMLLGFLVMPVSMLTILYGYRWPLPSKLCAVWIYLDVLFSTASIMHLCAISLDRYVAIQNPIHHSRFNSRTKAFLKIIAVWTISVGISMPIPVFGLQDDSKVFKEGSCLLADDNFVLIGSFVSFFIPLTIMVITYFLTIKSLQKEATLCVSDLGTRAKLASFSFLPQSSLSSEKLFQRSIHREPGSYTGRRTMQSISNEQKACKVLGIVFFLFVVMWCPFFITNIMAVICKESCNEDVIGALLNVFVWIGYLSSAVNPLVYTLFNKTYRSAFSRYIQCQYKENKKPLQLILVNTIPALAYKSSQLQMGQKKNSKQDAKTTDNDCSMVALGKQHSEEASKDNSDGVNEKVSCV
In short: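 Antagonist-mode intracellular calcium assay: DOI (4 nM) added after 5 min compound pre-incubation at room temperature to dye-loaded HTR2A-CHO cells. Fluorescence followed for 3 min, sampled every second.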

[8] = molecular target: 5-hydroxytryptamine receptor 2A (Homo sapiens) (UniProt P28223); assay: 5-hydroxytryptamine receptor 2A (HTR2A) small molecule agonists, cell-based qHTS assay (AID 1963587); note: nearly all actives have a fitted effect of over 30% in size
In short: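 CHO cells stably expressing human HTR2A, plated 18 h, loaded with calcium dye 1 h at 37 C. Agonist mode: compounds added and intracellular calcium fluorescence recorded kinetically for 2 min at 1 sec intervals.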

[9] = molecular target: Muscarinic acetylcholine receptor M1 (Homo sapiens) (UniProt P11229); assay: Cholinergic receptor muscarinic 1 (CHRM1) small molecule antagonists, cell-based qHTS assay (AID 1963588); note: nearly all actives have a fitted effect of over 40% in size
Muscarinic acetylcholine receptor M1 (Homo sapiens), sequence (P11229 whole entry, looked up): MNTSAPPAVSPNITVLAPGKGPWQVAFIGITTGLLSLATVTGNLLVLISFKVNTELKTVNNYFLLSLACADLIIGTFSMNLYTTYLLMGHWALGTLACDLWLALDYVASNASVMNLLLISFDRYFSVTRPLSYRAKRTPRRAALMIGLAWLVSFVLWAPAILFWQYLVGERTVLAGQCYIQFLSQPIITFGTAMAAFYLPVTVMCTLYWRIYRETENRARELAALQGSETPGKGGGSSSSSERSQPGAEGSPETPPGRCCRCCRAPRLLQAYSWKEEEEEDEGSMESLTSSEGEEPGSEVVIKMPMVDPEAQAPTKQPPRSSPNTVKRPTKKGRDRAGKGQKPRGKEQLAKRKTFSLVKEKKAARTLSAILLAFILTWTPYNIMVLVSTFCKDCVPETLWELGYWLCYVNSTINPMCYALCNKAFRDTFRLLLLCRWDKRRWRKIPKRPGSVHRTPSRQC
In short: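 CHRM1-CHO calcium-flux assay, antagonist mode. Cells were seeded 18 h, dye-loaded 1 h at 37 C and given compound for 5 min at RT, then acetylcholine was added at 50nM. FDSS fluorescence was read 3 min; 15 concentrations, three runs.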

[10] = molecular target: Muscarinic acetylcholine receptor M1 (Homo sapiens) (UniProt P11229); assay: Cholinergic receptor muscarinic 1 (CHRM1) small molecule agonists, cell-based qHTS assay (AID 1963589); note: nearly all actives have a fitted effect of over 35% in size
In short: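 Agonist-mode qHTS in CHO cells stably carrying human muscarinic M1. Intracellular calcium is tracked by fluorescence every second after compound transfer; each compound runs at 15 concentrations in three independent runs.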

[11] = cAMP Responsive Elements (CRE) small molecule agonists, cell-based qHTS assay (AID 1963590)
In short: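 Agonist mode qHTS in CRE-bla HEK 293T cells: compounds dosed from DMSO for 3 h at 37 C/5% CO2, followed by LiveBLAzer B/G FRET substrate for 2 h at room temperature.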

[12] = cAMP Responsive Elements (CRE) small molecule antagonists, cell-based qHTS assay (AID 1963591; active = well fitted inhibition curve with a large enough effect in the signal ratio in the repeat runs, not every such curve was filed as active; the % refers to the signal ratio)
In short: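 Antagonist mode: test compounds are co-incubated with the adenylyl cyclase activator NKH477 (0.25 uM final) on CRE-bla HEK293T cells for 3 h at 37 °C, followed by LiveBLAzer substrate loading.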

[13] = molecular target: Beta-2 adrenergic receptor (Homo sapiens) (UniProt P07550); assay: Adrenergic beta2 receptor (ADRB2) small molecule antagonists, cell-based qHTS assay (AID 1963592); note: series mostly up to about 92 µM; nearly all actives have a fitted effect of over 50% in size
Beta-2 adrenergic receptor (Homo sapiens), sequence (P07550 whole entry, looked up): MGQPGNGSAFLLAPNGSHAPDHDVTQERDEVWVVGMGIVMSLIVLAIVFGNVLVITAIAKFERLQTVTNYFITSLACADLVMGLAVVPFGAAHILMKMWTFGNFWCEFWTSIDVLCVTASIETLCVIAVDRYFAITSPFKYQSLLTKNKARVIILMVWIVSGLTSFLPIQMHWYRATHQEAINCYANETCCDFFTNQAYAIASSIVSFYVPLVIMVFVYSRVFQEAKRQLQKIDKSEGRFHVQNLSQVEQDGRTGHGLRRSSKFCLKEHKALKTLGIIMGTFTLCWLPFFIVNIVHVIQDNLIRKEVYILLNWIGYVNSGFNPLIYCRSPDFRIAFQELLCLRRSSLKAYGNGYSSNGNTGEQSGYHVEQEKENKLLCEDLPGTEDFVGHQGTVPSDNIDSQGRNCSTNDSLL
In short: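 Cells (CHO, stable ADRB2 overexpression) incubated 18-20hr at 37C; compounds added from DMSO; agonist mix (1nM isoproterenol, 100uM IBMX, 25uM Ro-20-1724) added; 0.5hr RT; d2-cAMP and anti-cAMP-cryptate added; 1hr RT; 665/615 nm read.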

[14] = molecular target: D(2) dopamine receptor (Homo sapiens) (UniProt P14416); assay: Dopamine D2 receptor (DRD2) small molecule agonists, cell-based qHTS assay (AID 1963594); note: nearly all actives have a fitted effect of over 35% in size
D(2) dopamine receptor (Homo sapiens), sequence (P14416 whole entry, looked up): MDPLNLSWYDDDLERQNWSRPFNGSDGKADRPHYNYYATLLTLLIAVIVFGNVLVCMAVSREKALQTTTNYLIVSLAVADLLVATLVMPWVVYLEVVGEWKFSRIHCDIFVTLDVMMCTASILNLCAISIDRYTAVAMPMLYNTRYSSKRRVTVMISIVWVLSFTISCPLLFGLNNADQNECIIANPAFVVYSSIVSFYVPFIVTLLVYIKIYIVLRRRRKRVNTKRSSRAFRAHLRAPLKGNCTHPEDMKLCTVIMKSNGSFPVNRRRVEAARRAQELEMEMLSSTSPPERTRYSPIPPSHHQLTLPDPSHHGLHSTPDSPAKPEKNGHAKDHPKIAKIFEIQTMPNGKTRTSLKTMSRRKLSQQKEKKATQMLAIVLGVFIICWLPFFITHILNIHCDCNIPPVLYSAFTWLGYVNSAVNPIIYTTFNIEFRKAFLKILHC
In short: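 HEK293 cells stably expressing human DRD2, pre-treated with PDE inhibitor Ro20-1724 (0.1 mM final) and compound 10 min at room temperature, then stimulated with NKH477 (200nM […]) for 30 min. cAMP read by HTRF (665/620 nm).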

[15] = molecular target: D(2) dopamine receptor (Homo sapiens) (UniProt P14416); assay: Dopamine D2 receptor (DRD2) small molecule antagonists, cell-based qHTS assay (AID 1963595; active = well fitted inhibition curve with a large enough effect in the signal ratio in the repeat runs, with a control signal flat; the % refers to the signal ratio)
In short: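 Cells were plated and grown for 24 h at 37 °C. Ro20-1724 (0.1 mM final) went in first, then compound for 10 min. NKH477 (200 nM) with quinpirole (12 nM) followed for 30 min at RT, then HTRF detection reagents for 1 h.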

[16] = p53 small molecule agonists, cell-based qHTS assay with human liver microsomes (AID 1963577)
In short: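 p53RE-bla reporter cells were pre-incubated 5 h at 37 C, then treated with compounds plus human liver microsomes (0.5 mg/mL final) and NADPH (0.5 mg/mL final) for 16 h at 37 C. Beta-lactamase activity was read by LiveBLAzer fluorescence after 2 h at room temperature.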

[17] = p53 small molecule agonists, cell-based qHTS assay with rat liver microsomes (AID 1963578)
In short: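 p53RE-bla cells were exposed to compounds together with rat liver microsomes (0.5 mg/mL final) and NADPH (0.5 mg/mL final) for 16 h at 37 C, then read by LiveBLAzer beta-lactamase fluorescence after 2 h at room temperature.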

[18] = p53 small molecule agonists, cell-based qHTS assay with human liver microsomes: qHTS cell viability counter screen (AID 1963579); note: nearly all actives have a fitted effect of over 45% in size
In short: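 p53RE-bla cells (4,000/well) were pre-incubated 5 h at 37 C, then given compounds in DMSO plus human liver microsomes (0.5 mg/mL final) and NADPH (0.5 mg/mL final) for 16 h at 37 C. Viability was read by CellTiter-Glo luminescence.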

[19] = p53 small molecule agonists, cell-based qHTS assay (AID 1963582; active = well fitted activation curve with a large enough effect in the signal ratio in the repeat runs, not every such curve was filed as active; the % refers to the signal ratio)
In short: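 Quantitative HTS in p53RE-bla cells: after a 5 h settling period, compounds delivered in DMSO were left on cells for 16 h at 37 C, and reporter induction was measured as fluorescence following 2 h substrate loading.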

[20] = molecular target: KiSS-1 receptor (Homo sapiens) (UniProt Q969F8); assay: Human kisspeptin (KISS1R) small molecule agonists, calcium flux assay in KISS1R-HEK293 cells (AID 1920064; active = well fitted curve in the direction sought with a large enough effect in the repeat runs; an effect the other way counts as inactive or inconclusive)
KiSS-1 receptor (Homo sapiens), sequence (Q969F8 whole entry, looked up): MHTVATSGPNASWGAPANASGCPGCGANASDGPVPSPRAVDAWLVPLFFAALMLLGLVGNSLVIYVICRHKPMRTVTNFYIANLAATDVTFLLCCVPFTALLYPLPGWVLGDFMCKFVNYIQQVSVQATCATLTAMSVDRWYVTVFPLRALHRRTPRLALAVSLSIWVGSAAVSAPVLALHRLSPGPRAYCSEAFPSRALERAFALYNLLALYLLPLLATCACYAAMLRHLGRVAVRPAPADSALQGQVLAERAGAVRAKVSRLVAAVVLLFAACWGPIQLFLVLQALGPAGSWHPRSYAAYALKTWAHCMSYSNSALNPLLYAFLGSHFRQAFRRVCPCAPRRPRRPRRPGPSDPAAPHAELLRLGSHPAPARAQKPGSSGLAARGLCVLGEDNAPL
In short: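 Cells plated and incubated 18 h; dye added, 1 h at 37 C; compounds in DMSO pinned in; signal read at 480/540 nm every second for 3 min. Each compound tested at 15 concentrations in triplicate.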

Measured: Potency

[O-][Cl+3]([O-])([O-])O
inactive: [1] | [2] | [3] | [4] | [5] | [6] | [7] | [8] | [9] | [10] | [11] | [12] | [13] | [14] | [15]

CC(C)(C)NCC(O)c1ccccc1Cl (stereo unspecified)
inactive: [1] | [2] | [3] | [16] | [17] | [18] | [5] | [6] | [19] | [8] | [10] | [12] | [13]

CC(=O)O[C@H]1CC[C@@]2(C)C(=CC[C@@H]3[C@@H]2CC[C@]2(C)C(=O)CC[C@@H]32)C1
inactive: [1] | [2] | [20] | [4] | [16] | [17] | [18] | [5] | [6] | [19] | [7] | [8] | [9] | [10] | [13] | [14] | [15]

CC(Oc1cc(Cl)c(Cl)cc1Cl)C(=O)O (stereo unspecified)
inactive: [1] | [2] | [3] | [4] | [18] | [5] | [6] | [7] | [8] | [10] | [13] | [14] | [15]

CCN[C@@H](C)Cc1ccccc1
inactive: [1] | [2] | [20] | [4] | [16] | [17] | [18] | [5] | [19] | [7] | [8] | [9] | [10] | [11] | [12] | [14] | [15]

N#Cc1c(Cl)cccc1Cl
inactive: [1] | [2] | [20] | [4] | [16] | [17] | [18] | [5] | [6] | [19] | [8] | [11] | [12] | [13] | [14] | [15]
